KDM5B inh: Primary screen for KDM5B Histone Demethylases FDH-coupled qHTS. 220,000 tested, 2.6% active. AID 1347165, 2019. Lysine-specific demethylase 5B (Homo sapiens), Q9UGL1. Potency, µM (series often up to 57.7 µM), hits mostly inhibitors. KDM5B demethylase, FDH-coupled NADH fluorescence (FDH is formaldehyde dehydrogenase); active = well fitted inhibition curve with a large enough effect; also: 0% is about no effect; nearly all actives have a fitted effect of over 70% in size
Target sequence (Q9UGL1 whole entry, looked up): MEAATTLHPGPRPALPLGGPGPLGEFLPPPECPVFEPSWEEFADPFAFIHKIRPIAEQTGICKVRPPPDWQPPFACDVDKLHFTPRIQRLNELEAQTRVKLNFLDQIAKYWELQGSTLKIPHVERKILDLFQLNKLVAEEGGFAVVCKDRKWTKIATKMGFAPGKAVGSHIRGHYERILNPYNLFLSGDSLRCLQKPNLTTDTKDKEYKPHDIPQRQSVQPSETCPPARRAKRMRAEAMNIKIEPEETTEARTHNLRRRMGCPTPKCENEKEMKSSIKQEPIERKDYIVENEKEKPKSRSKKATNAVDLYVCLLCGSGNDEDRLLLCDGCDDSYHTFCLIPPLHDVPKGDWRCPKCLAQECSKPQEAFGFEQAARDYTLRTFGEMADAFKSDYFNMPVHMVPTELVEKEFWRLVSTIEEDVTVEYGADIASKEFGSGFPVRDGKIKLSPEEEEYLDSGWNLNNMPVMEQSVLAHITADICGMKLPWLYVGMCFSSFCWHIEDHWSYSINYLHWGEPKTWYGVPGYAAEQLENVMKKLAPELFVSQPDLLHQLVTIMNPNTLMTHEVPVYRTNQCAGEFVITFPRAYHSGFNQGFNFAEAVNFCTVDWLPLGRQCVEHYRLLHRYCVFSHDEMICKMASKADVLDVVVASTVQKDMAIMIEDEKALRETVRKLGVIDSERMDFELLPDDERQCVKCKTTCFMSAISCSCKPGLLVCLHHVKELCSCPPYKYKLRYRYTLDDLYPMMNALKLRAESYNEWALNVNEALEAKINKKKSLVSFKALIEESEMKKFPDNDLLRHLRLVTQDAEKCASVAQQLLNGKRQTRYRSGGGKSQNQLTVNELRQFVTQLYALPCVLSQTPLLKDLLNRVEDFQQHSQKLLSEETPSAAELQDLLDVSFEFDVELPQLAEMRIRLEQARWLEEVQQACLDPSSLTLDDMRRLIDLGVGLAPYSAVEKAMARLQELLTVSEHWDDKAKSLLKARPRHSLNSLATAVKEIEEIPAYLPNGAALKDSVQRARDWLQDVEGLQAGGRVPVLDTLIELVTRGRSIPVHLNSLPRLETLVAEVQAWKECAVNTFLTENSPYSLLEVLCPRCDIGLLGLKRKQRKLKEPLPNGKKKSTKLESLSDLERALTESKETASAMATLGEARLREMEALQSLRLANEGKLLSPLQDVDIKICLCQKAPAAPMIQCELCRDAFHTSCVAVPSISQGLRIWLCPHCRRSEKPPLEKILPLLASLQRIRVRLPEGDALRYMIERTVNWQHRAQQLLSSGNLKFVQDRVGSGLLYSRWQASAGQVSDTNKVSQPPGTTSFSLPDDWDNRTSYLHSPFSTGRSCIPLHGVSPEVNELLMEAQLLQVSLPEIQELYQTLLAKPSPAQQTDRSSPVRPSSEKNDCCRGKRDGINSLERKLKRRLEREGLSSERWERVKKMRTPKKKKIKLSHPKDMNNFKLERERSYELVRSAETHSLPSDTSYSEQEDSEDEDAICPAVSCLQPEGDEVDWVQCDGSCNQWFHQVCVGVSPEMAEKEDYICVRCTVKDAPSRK
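Compound dilutions met 200 nM (final) KDM5BΔAP for 10 min at room temperature before substrate addition. The substrate mix held 12.5 µM H3K4me3 with cofactors 25 µM α-ketoglutarate and 50 µM Fe²⁺. NADH signal gain over 30 min defined activity.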
* marks the source's active call; other numbers are inactive results; i = inactive. Shown is part of a subset that was picked to be rich in hits. Potency is read from the fitted curve at half-maximal effect.

SMILES | KDM5B inh
CCn1ccnc1CN(C)c1nccc(-c2ccc(C)nc2C)n1 | 22µM*
Cc1ccc2nc(CSc3nnc(N4CCCC4)n3-c3ccccc3Cl)cn2c1 | i
COc1ccccc1Nc1nc(N2CCOCC2)c2cnn(C)c2n1 | i
CCN(C)C(=O)CCc1c(C)nn(-c2ccccc2)c1Oc1ccccc1F | 14µM*
CC(SCC(=O)NC(C)(C#N)C1CC1)c1ccc(F)cc1 (configuration not stated) | i
Cc1[nH]c(-c2ccccc2)nc1C(=O)N1CCn2nc(CCC(=O)O)cc2C1 | i
Cn1cc(-c2cn(C)c(=O)n3cc(COc4ccc(Cl)cc4)nc23)cn1 | i
CN(CC1CC1)C(=O)c1cc(-c2ccccc2Cl)nc2ccccc12 | i
Cn1ccc(C(=O)NCc2nnc3n2C(C(=O)NCc2ccc(F)cc2)CC3)n1 (configuration not stated) | i
CC1CC1C(=O)NCC1CCCC(CNC(=O)C2CC2C)C1 (configuration not stated) | i
CNC(=O)[C@@H]1CN(S(=O)(=O)c2cc(F)ccc2F)C[C@H]1COC | i
CC(C)n1nc(OC(C)(C)C(=O)NCCOc2ccccc2)c2cc(CN3CCOCC3)ccc21 | 28µM*
CC(C)CNC(=O)C(C)(C)Oc1nn(C(C)C)c2ccc(CN3CCOCC3)cc12 | 35µM*
CCc1ccc(-n2cc(C(=O)N3CCC(NC(=O)OC(C)(C)C)CC3)nn2)cc1 | i
O=[S+]1([O-])NCC2(CCCN(Cc3ccc(OC(F)(F)F)cc3)C2)Nc2ccccc21 (configuration not stated) | i
COc1cccc(CNC(=O)c2noc(-c3ccc(C)cc3)n2)c1 | i
CC(C)c1ccc(-c2nnn(Cc3cc4c(cc3Br)OCO4)n2)cc1 | i
COc1ccccc1-c1ccnc(N[C@H]2CO[C@H]3[C@@H]2OC[C@@H]3NC(=O)N2CCOCC2)n1 | 25µM*
COc1ccc(-c2nc(Cn3c(-c4ccc(Cl)cc4)nc(C)c(CCO)c3=O)c(C)o2)cc1 | i
O=C1CO[C@H]2CN(Cc3ccc4c(c3)OCO4)C[C@H]2N1Cc1ccc(F)cc1 | i
Cn1ncc2c(C(=O)NCc3ccc(F)cc3)cc(-c3ccc(Cl)nc3)nc21 | 79µM*
CN1CCC(CNC(=O)c2cc(-c3ccc(F)cc3)cc3ncn(C)c23)CC1=O (configuration not stated) | 32µM*
COc1ccc(C(=O)NCc2nc(-c3cccs3)no2)cc1 | i
O=C(OCc1cccc(COC(=O)c2ccc(CO)cc2)c1)c1ccc(CO)cc1 | i
N#Cc1cccc(CN2CC(COc3ccccc3)C3(C2)CN(c2ccccc2)C3)c1 (configuration not stated) | 40µM*
SMILES | KDM5B inh
O=C(c1ccc(Cl)cc1)N1CC2(CCCN2C2COC2)Cc2ccccc21 (configuration not stated) | 89µM*
CCN(CC)CC12CC3CCC(CC(C3)C1)C2 | i
C/C(=N/Nc1ccc(S(N)(=O)=O)cc1[N+](=O)[O-])c1cccc(Br)c1 | i
CCOC(=O)C(N)c1c(C)cc(C)cc1C (configuration not stated) | i
CCOc1ccc(CC(=O)NC2CCN(c3cc(-c4ccc(OC)cc4)[nH]n3)CC2)cc1 | i
CCCCCCSC1=C(C#N)C(c2ccc(CC)cc2)CC(=O)N1 (configuration not stated) | i
C#CCN(CC(=O)NC(=O)NCC=C)C1CCc2ccccc21 (configuration not stated) | i
CCCCNC(=O)c1ccc2c(c1)ncn2-c1cc(OC)ccc1OC | i
CCO[C@H]1CN(C(=O)c2cnn(Cc3ccccc3)c2)C[C@@H]1O | i
Cc1cn2nc(C(=O)NC3CCc4ccccc43)cc2c(N2CCCC2)n1 (configuration not stated) | 14µM*
Cc1ccc(OCc2nc(C3CCN(C(=O)c4ccco4)CC3)no2)cc1 | i
CC1(C(=O)NC2CC2)CCc2cnc(Nc3ccccc3)nc21 (configuration not stated) | i
COc1ccccc1OCC(=O)Nc1cc(-c2ccc(F)c(F)c2)no1 | i
CN(C)c1nc(Oc2ccc(=O)n(C)n2)nc(N(C)C)n1 | i
S=C(NCc1ccc(Cl)cc1)Nc1cccc(Cl)c1 | i
COc1ccc(C2(C(=O)NCCc3ncc(C)n3CC3CC3)CC2)cc1 | i
C=CCOC(=O)C1=C(C)N=C2SC=C(CC(=O)N3CCCC3)N2C1c1ccc(OC)cc1OC (configuration not stated) | 28µM*
CC(C)C(NC(=O)c1ccccc1Cl)C(C)C | i
CC(=O)NCCNC(=O)[C@@H]1Cc2cn(Cc3c(C)noc3C)c3cccc(c23)[C@H](CC(C)C)N1 | i
O=C(c1ccc(C(F)(F)F)cc1)N1CCC2(C1)C(=NC1CCCC1)NC(=O)N2c1cc(F)cc(F)c1 (configuration not stated) | i
COCCNc1ncc(-c2ccc(OC)c(OC)c2)c2c1OCC2 | 35µM*
Cc1nsc(NC(=O)N2CCC(C(C)O)CC2)n1 (configuration not stated) | i
CCOC(=O)c1sc(Nc2ccc(C)cc2)nc1C | i
CC1(C)CC(CC(=O)N2CCN(Cc3ccccc3)CC(O)C2)CC(C)(C)N1 (configuration not stated) | i
CCOC(=O)COc1nc(C)c2c(c1C#N)CCCC2 | i
SMILES | KDM5B inh
Cn1cccc1C(=O)NC1CCCN(c2cc(-c3ccc(Cl)cc3)[nH]n2)C1 (configuration not stated) | i
O=C(COC(=O)c1ccc(N2CCCC2=O)cc1)c1ccc2c(c1)CCC2 | i
O=C(c1cccs1)N1CCCn2cc(-c3ccccc3F)nc21 | i
COC(=O)N1CCn2ncc(C(=O)Nc3ccc(Cl)cc3Cl)c2C1 | i
COc1ccc(OC)c(NC(=O)N2CCC(OC3CCN(S(C)(=O)=O)CC3)CC2)c1 | i
O=C(Nc1ccccc1)O[C@@H]1CO[C@H]2[C@@H]1OC[C@@H]2NC(=O)C1CCCCC1 | i
O=C(NCCc1ccccn1)c1cccc(F)c1 | i
O=C(O)CCC(=O)NCCN1CCCC1 | i
O=C(c1cn[nH]c1)N1CC2(CN(Cc3cccc(OC(F)(F)F)c3)CC2COc2ccccc2)C1 (configuration not stated) | i
O=C(c1ccccc1)N1CCCC2(C1)Nc1cccnc1NC2=NC1CCCC1 (configuration not stated) | 28µM*
CCNc1ncc(C(=O)N2CCCC(Nc3ccc(OC)cc3)C2)cn1 (configuration not stated) | i
Cn1c2c(c3ccccc31)CN(C(=O)Nc1ccccc1F)CC2 | 22µM*
Cc1cc(C)cc(-c2[nH]nc3ncc(-c4ccsc4)nc23)c1 | 28µM*
Cc1ccc(S(=O)(=O)NC[C@H]2O[C@@H](CO)[C@@H](O)[C@H]2N2CCCC2)cc1 | i
O=C1COCC2(CN1)CN(C(=O)c1ccc(Cl)cc1)C2 | i
COCCN1CC2(CCCN(Cc3ccccc3OC)C2)CCC1=O (configuration not stated) | i
COc1cc(F)ccc1-c1cc2c(ccn2Cc2ccncc2)c(N2CCOCC2)n1 | 35µM*
CC(NC(=O)c1cc(-c2ccncc2)nc2ccccc12)c1ccco1 (configuration not stated) | i
CCN(CCCNC(=O)CC1=C2CCCCC2NC1=O)c1ccccc1 (configuration not stated) | i
CC(C)Cc1nc(OCC(=O)N2CCCCC2)c(C#N)c2c1CCCC2 | i
Cc1ccc(-c2cc(C(=O)NC3CC3)c3ccccc3n2)cc1 | i
COC(=O)c1cn([C@H]2CO[C@H]3[C@@H]2OC[C@@H]3NC(=O)COc2ccccc2)nn1 | i
Cc1ccc(NC(=O)Nc2nnc(-c3ccccc3)s2)cc1C | i
O=C(Cc1cccc(Cl)c1)NC1CC(=O)N(Cc2ccc(F)cc2)C1 (configuration not stated) | i

Source: PubChem (National Center for Advancing Translational Sciences (NCATS))
